Screens (PubChem BioAssay)
Sa ugtP lethal: kills S. aureus RN4220 lacking UgtP; hit rate 0.54% among 330,000; AID 1259309; growth inhibition, % (no concentration beside the values); S. aureus RN4220 ugtP deletion, OD600 growth, 16 h; in the data active means growth inhibition above about 68%;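 further: plate controls were untreated wells for no effect and antibiotic for full effect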
RecA splice inh: Mtb RecA intein splicing inhibition. inhibition, % (no concentration beside the values). hit rate 0.75% among 290,000. cell-free RecA intein splicing, fluorescence. AID 2221. P9WHJ3; in the data active means inhibition above about 30%;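 further: 0% = vehicle wells and 100% = reference inhibitor control wells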
Target sequence (P9WHJ3 whole entry, looked up, canonical isoform): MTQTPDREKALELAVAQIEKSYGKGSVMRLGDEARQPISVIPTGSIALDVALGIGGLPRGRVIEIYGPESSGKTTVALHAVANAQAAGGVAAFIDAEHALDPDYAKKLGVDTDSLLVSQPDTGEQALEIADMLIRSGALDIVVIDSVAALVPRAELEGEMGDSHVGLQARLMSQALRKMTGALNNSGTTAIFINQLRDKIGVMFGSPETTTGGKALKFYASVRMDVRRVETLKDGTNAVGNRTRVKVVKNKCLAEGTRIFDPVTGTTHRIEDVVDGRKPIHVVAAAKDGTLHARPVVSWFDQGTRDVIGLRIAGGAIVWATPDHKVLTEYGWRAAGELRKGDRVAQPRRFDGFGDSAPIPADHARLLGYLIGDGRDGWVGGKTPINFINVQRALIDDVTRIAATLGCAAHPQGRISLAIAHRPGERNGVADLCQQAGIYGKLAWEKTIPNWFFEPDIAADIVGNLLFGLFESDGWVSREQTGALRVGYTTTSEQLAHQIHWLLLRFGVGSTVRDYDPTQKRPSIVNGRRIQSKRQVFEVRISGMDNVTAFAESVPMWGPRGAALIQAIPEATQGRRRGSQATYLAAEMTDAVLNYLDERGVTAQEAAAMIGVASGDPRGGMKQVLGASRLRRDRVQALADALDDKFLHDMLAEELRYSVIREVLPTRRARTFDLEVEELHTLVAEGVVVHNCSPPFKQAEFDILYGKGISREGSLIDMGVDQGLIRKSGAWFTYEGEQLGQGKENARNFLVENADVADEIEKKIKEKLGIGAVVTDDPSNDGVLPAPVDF
Sa RN4220 lethal: kills Staphylococcus aureus RN4220; S. aureus RN4220 growth, OD600, 16 h; inhibition, % (no concentration beside the values); hit rate 0.33% among 330,000; AID 1259311; in the data active means inhibition above about 85%;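 further: plate controls were untreated cells for no effect and reference antibiotic for full effect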
BJeLR lethal: BJeLR cell viability loss | BJeLR (HRASV12) viability, CellTiter-Glo ATP luminescence, 48 h | inhibition, % (no concentration beside the values) | hit rate 0.17% among 300,000; in the data active means inhibition above about 50%
CCHF vOTU inh: CCHFV vOTU protease inhibition; Pep-AMC fluorescence; inhibition, % at 11.5 µM; hit rate 0.55% among 370,000; AID 651958; in the data active means inhibition above about 30%; further: 0% = vehicle wells with enzyme and 100% = no enzyme wells
Mtb hypoxia rep: reduces hypoxia-regulated biosensor signal in M. tuberculosis; M. tuberculosis hypoxia-regulated fluorescent reporter, fluorescence; fluorescence inhibition, % (no concentration beside the values); hit rate 0.1% among 300,000; in the data active means fluorescence inhibition mostly above about 23%, no sharp cut-off; inactive means mostly below about 17%
* hit, by the source's call; . = no result shown. In the library only some 1.6% were active in any assay of this set; here they are far more common.

SMILES	Sa ugtP lethal	RecA splice inh	Sa RN4220 lethal	BJeLR lethal	CCHF vOTU inh	Mtb hypoxia rep
CCC(C)C(C(=O)NCCCCCCCCCCC(=O)N1CCNCC1)n1cc(CCCCN=C(N)N)nn1 (configuration not stated)	4.1	.	2.5	.	.	-2.8
Cc1ccc(N(C(=O)c2ccccc2Cl)C2=NC(C)CS2)c(C)c1 (configuration not stated)	88.4*	16.0	2.0	-0.7	12.4	8.6
CCN(CC)c1ccc(/C=C2\C(=O)NC(=S)N(C)C2=O)o1	-0.1	-2.1	2.6	-9.9	14.8	58.4*
O=C(NCc1ccc2c(c1)OCO2)c1ccc(N2CCCCCC2)c([N+](=O)[O-])c1	4.9	-5.2	-7.5	-0.3	0.8	2.2
CC1CC(C)CN(S(=O)(=O)c2ccc(C(=O)Nc3nnc(-c4cccs4)o3)cc2)C1 (configuration not stated)	100.2*	7.7	99.7*	23.0	12.1	0.9
CN(C)S(=O)(=O)c1ccc(C(=O)Nc2nnc(-c3ccc4c(c3)CCCC4)o2)cc1	99.1*	-1.3	98.0*	14.1	-1.3	-3.5
Cc1cc(C)cc(OCC(=O)NCC2CCCO2)c1 (configuration not stated)	1.7	2.1	-2.7	5.6	6.7	1.1
O=C(C=Cc1cccc(F)c1)Nc1nccs1	-1.3	.	7.0	.	.	14.7
CCCCCNCc1ccc(Cl)cc1	5.3	-2.0	7.4	2.5	6.2	18.5
COCCCNC(=O)Cc1c(C)c2c(cc(C)c3c(C(C)(C)C)coc32)oc1=O	4.8	7.3	-0.5	65.6*	-26.7	0.4
CCCOc1ccccc1OCC(=O)N1CCN(S(=O)(=O)c2ccc(Cl)cc2)CC1	4.3	.	3.9	.	1.9	32.5*
Cc1c(C(=O)NC(=S)Nc2ccccc2N2CCCC2)cccc1[N+](=O)[O-]	96.3*	7.2	9.5	8.4	10.3	0.9
O=[N+]([O-])c1ccccc1N/N=C\c1ccccc1Cl	.	0.0	.	72.2*	9.5	.
CCOC(=O)C1C2COc3ccc(OC)cc3C2N2C(=O)c3ccc(Cl)cc3NC(=O)[C@@]12C (some centres not stated)	-17.4	.	0.9	.	.	2.4
CCCOc1ccc(-c2nn(-c3ccccc3)cc2C=C2SC(N)=NC2=O)cc1	-1.4	.	10.7	.	.	-2.1
CCOC(=O)c1c(NC(=O)CSc2nnc(-c3ccco3)o2)sc(C)c1C	-4.3	-1.4	3.7	5.9	-1.1	5.8
CN(C(=S)Nc1ccccc1)c1ccccc1	9.1	-3.1	4.6	-3.3	0.6	6.5
CCOC(=O)C1=NN(c2ccccc2)C(=O)/C1=C\c1ccc(N(C)C)cc1	-3.3	-4.3	-6.1	-4.4	21.9	.
CCN(CC)c1ccc(C2C(C(=O)OC)=C(C)NC(C)=C2C(=O)OC)cc1	1.0	-1.7	3.9	-2.5	29.6*	11.9
O=C(C(=C([O-])c1ccccc1)[n+]1ccc2ccccc2c1)c1ccccc1	4.1	.	7.4	.	.	-1.3
CCOC(=O)C1C2COc3ccc(Br)cc3C2N2C(=O)c3cc(F)c(F)cc3NC(=O)[C@@]12C (some centres not stated)	-30.2	.	-5.5	.	.	-4.2
CC1=CC(=Nc2c(C)n(C)n(-c3ccccc3)c2=O)C=C(C)C1=O	12.2	-6.1	2.1	-1.7	1.5	11.8
C(=C\c1ccc2ccccc2n1)/c1ccccc1	17.2	7.8	3.0	20.5	-2.6	6.9
O=C1C2CC3CCC2(O3)C2OCCCN12 (configuration not stated)	-12.0	.	1.4	.	.	13.1
CCCCC1CN=C(N)N1CCCC (configuration not stated)	2.4	.	8.9	.	.	4.2
SMILES	Sa ugtP lethal	RecA splice inh	Sa RN4220 lethal	BJeLR lethal	CCHF vOTU inh	Mtb hypoxia rep
CCC1=C(OC(=O)N(CC)CC)N2C(=O)OC(=NCC3CC3)[C@]2(Cc2ccccc2)C2C1=CCC1C(=O)N(C)C(=O)C12 (some centres not stated)	3.8	.	8.9	.	.	6.1
COc1ccc(C)cc1Nc1nc(-c2ccccc2O)nc2ccccc12	91.3*	-8.8	52.8	8.3	5.1	2.9
COc1ccc(C(=O)COC(=O)CNC(=O)c2ccc(C)s2)c(OC)c1	7.9	.	4.4	.	18.9	34.9*
CC1c2cccc(O)c2C(=O)C2C(=O)C3(O)C(=O)C(C(N)=O)C(=O)C(N(C)C)C3C(O)C21 (configuration not stated)	99.4*	.	92.8*	.	.	.
CCOC(=O)/C(C#N)=C\c1cccnc1	4.9	1.0	0.8	4.1	-7.0	7.6
CCOC(=O)N1CCN(C(=O)CSc2nc(-c3cccc(C)c3)ns2)CC1	1.2	0.5	7.6	5.2	-15.5	44.1*
C#CCOCCOCCOCCNc1nc(N2CCN(C(=O)Cn3cc(CCO)nn3)CC2)nc(N2CCN(C(=O)C(C(C)O)n3cc(CCCCN)nn3)CC2)n1 (configuration not stated)	1.6	.	8.9	.	.	12.3
CCCCCCCCn1c2c(c(=N)c3ccccc31)CCC2	98.1*	10.4	98.0*	28.5	20.4	20.6
COC(=O)c1c(C)oc2ccc(N(C(=O)c3ccncc3)S(=O)(=O)c3ccccc3)cc12	1.0	29.0	9.1	-2.1	6.6	.
COc1cccc(C2CN(c3ccc(F)cc3F)N=C2c2cccs2)c1OC (configuration not stated)	88.0*	-66.4	-14.1	-11.0	-47.4	3.8
CC(C)(C)OC(=O)CC1CC=CCC(CC(=O)N(CCO)Cc2ccccc2)C(=O)NC(C(C)(C)C)COC1=O (configuration not stated)	-2.3	.	3.6	.	.	10.1
Cc1cccc(C)c1NC(=S)N=Nc1c(O)n(C)c2ccc(S(=O)(=O)N3CCOCC3)cc12	-1.8	45.7*	-0.6	-3.4	11.9	4.9
CC1CN(C(C)CO)C(=O)c2cc(NS(=O)(=O)c3ccc(F)cc3)ccc2OC1CN(C)C(=O)NC1CCCCC1 (configuration not stated)	-1.6	.	-0.4	.	.	-3.0
COC(=O)C1=C(C)N(c2cc(C)cc(C)c2)/C(=C/c2ccc(O)cc2)C1=O	59.9	0.9	88.7*	-7.9	-5.4	1.2
O=[N+]([O-])c1ccc(NC(=S)NCCc2ccc(Cl)cc2)cc1	99.9*	8.9	100.6*	-5.3	13.2	-9.1
O=C(NNC(=O)c1ccc([N+](=O)[O-])o1)c1ccccc1	98.8*	39.2*	12.6	-12.5	9.1	.
O=[N+]([O-])c1cc(C(F)(F)F)ccc1NCCNC(=S)Nc1ccc(Cl)cc1	90.2*	11.0	85.2*	2.9	-5.7	-1.6
Cc1ccc(NC(=S)NC(=O)C2CCCCC2)c(Br)c1	87.1*	.	-0.5	.	18.4	-2.7
O=C(c1cccs1)N(Cc1ccco1)c1nc(-c2ccc(F)cc2)cs1	91.9*	.	-16.2	-1.4	6.2	-0.7
O=C(c1cc([N+](=O)[O-])ccc1Cl)N1CCN(c2ccccn2)CC1	3.1	4.2	4.9	2.4	7.9	5.5
COc1cc(/C=C2\SC(N)=NC2=O)ccc1OCC(=O)Nc1ccccc1C	-5.4	.	-0.6	.	25.4	56.8*
O=C(N/C(=C/c1ccc(Br)cc1)C(=O)N1CCOCC1)c1ccco1	-10.4	0.8	-2.5	-13.1	-1.0	-1.2
CCOC(=O)Cc1[nH]nc2c1C(c1ccsc1)C(C#N)=C(N)O2 (configuration not stated)	7.3	57.3*	13.2	-1.3	-4.4	16.8
CCCSc1cc(N2CCN(C)CC2)nc(-c2ccc(OC)cc2)n1	99.7*	2.1	-7.6	-4.4	3.3	5.2
